The whole screen tested about 69,000 compounds, of which about 8,600 (12%) showed an effect of 50% or more. Only a selection was taken, and strong results are over-represented in it overall.

The assay relates to Plasmodium berghei. The assay can be described thus: Screen against P. berghei liver stage (PbLuc), transformed with Luciferase, at 10uM. Type of assay: functional, HepG2. The note with it: tested at 10 uM.
Consider `CCC(CO)N(Cc1ccc(C(=O)O)cc1)Cc1ccsc1` (stereo not drawn), for which the INHIBITION is recorded as 15%. For `Cn1c(=O)[nH]c(=O)n2c(CC(=O)Nc3c(Cl)cccc3Cl)cnc12`, the INHIBITION is reported as 9.32%. Regarding `NC(=O)Nc1cccc(C(=O)N(Cc2ccncc2)C2CC2)c1`, the INHIBITION was 71.1%. On to `CN1CCCN(C(=O)c2nc3c(o2)CN(S(C)(=O)=O)C3)CC1`, for which the INHIBITION is on record as 41.2%. Take `CCc1nc(Cn2c(=O)c3c(C(F)(F)F)cc(C)nc3n2C)no1`: the INHIBITION was 10.5%.

Consider `O=C(NCc1nncn1C1CCCCC1)C1COc2ccccc2O1` (stereo not drawn), for which the INHIBITION is 35.4%. Next, `Cc1nc(C2CCCN2C(=O)Cc2ccc3c(c2)OCO3)nc(O)c1C` (stereo not drawn): 22%; `CC(NC(=O)CCn1cccn1)c1ccc2c(c1)OCCO2` (stereo not drawn): 22.3%; `COc1cccc(CNc2cc(C)nc(-c3ccncc3)n2)c1O`: 78.9%. For `CCNC(=O)c1ccc(NC(=O)N(C)Cc2cc(C)on2)c(C)c1`, the INHIBITION came to 29.6%. For the compound `Cc1nn(C(C)C)c2cnn(CC(=O)N3CCN(C)CC3)c12`, the INHIBITION is recorded as 21.7%. `Cc1nc2ccccc2nc1CN1CCn2nc(CCC(=O)O)cc2C1`: the INHIBITION is reported as 36%. Consider `CCCc1nc(Nc2cccc(C(N)=O)c2)c2c(n1)c(C)nn2CC`, for which the INHIBITION is -28.15%. As for `O=C(Cn1c(-c2ccco2)cc2cccnc21)N1CCCC1`, the INHIBITION worked out at -16.8%.

On to `COc1ccc(CN2C[C@H]3CN(c4ccsc4)C(=O)[C@H]3C2)cc1`, for which the INHIBITION was determined as 50%. On to `Cc1n[nH]c(C)c1C1COCCN1c1ncnc2sccc12` (stereo not drawn), for which the INHIBITION is 71.4%.

As to `Cn1cc(-c2ncc3c(c2C(=O)O)CCN(CC2CC2)C3)cn1`, the INHIBITION turned out to be 46.6%. As to `COCC1CN(C(=O)[C@H]2CCCO2)Cc2nnn(CC3CC3)c21` (stereo partly drawn), the INHIBITION is given as -4.99%. On to `COc1cc(OC)cc(-c2noc(CC(N)c3ccccc3)n2)c1` (stereo not drawn), for which the INHIBITION was 36.3%. With `Nc1nc2c(c(N3CCCC(OCc4ccccn4)C3)n1)CCNCC2` (stereo not drawn) the figure was 59.4%. As to `CCOc1ccc(C(=O)N2Cc3cnc(CC)nc3C2)o1`, the INHIBITION is reported as -6.83%.

Regarding `O=c1[nH]c(COc2ccc(Cl)cc2)nc2c1CCNC2`, the INHIBITION is recorded as -9.66%.

On to `COCCC1(CO)CCCN(C(=O)CCC(F)(F)F)C1` (stereo not drawn), for which the INHIBITION was -1.49%.

With `O=C(NC1CCN(c2ncccn2)CC1)c1sccc1C1CC1`, the INHIBITION is on record as 39.7%. Regarding `CCn1cc(CN(C)C(=O)c2cccc(CCC(C)(C)O)c2)cn1`, the INHIBITION is listed as 7.11%. With `O=C(NCCc1cccs1)[C@H]1CO[C@H]2CCN(CC3CC3)C[C@H]2C1`, the INHIBITION is 17.7%. For `Cc1ccc(CC(=O)N2CCCC(n3ccnc3C(C)C)C2)cn1` (stereo not drawn), the INHIBITION is given as -9.19%. With `CN1C(=O)c2ccc(C(=O)N(Cc3cnn(C)c3)C3CC3)cc2C1=O` the figure was 23.8%; with `CC(C)c1cc(NC(=O)CNC2CCc3ncnn3C2)on1` (stereo not drawn), 65.3%; with `CCOc1ncccc1NC(=O)c1ccc(C(C)=O)s1`, 7.24%. Take `O=C(CNCCn1cccn1)NCC1(c2ccccc2)CC1`: the INHIBITION amounted to 8.48%.

On to `CC(=O)NCC1CCN(c2cc(C)nc(-c3ccncc3)n2)CC1`, for which the INHIBITION is given as 33.3%. Regarding `Cc1cc(OCC(=O)NS(=O)(=O)c2cccnc2)ccc1Cl`, the INHIBITION is given as 38.5%. On to `c1ccc(CN2CCc3c(COCC4CC4)cncc3C2)nc1`, for which the INHIBITION came out at 23.5%.

For the compound `Cc1csc(C(C)(C)NCC(=O)N(C)Cc2ccc(C)o2)n1`, the INHIBITION was determined as 11.3%. Regarding `Cc1cc(C)n2c(CCCNS(=O)(=O)c3cccs3)nnc2n1`, the INHIBITION is given as 31.3%. With `Cc1cnc(C(=O)N2CCCC(c3c(C)c(=O)nc4n3CCC4)C2)cn1` (stereo not drawn) the figure was -17.7%.

For the compound `COc1ccc(NC(=O)CCN2CC=C(c3cnn(C)c3)CC2)c(C)c1`, the INHIBITION is listed as 11.5%.

Turning to `Cn1nc2c(cc1=O)CN(CCN1CCCC1=O)CC2`, the INHIBITION is -7.35%. For the compound `COc1ccc(C(=O)N2CCCS2(=O)=O)cc1`, the INHIBITION is recorded as -11.4%. Regarding `O=C(O)c1cc2c(nc1NCC1CC1)CCN(C1CCOC1)CC2` (stereo not drawn), the INHIBITION is 29.8%. On to `COc1ccc(-c2cnc(N(C)C)nc2C2CNCCO2)cc1` (stereo not drawn), for which the INHIBITION was 21.7%. Turning to `COC(=O)C(CNC(=O)Nc1nncs1)Cc1ccc(O)cc1` (stereo not drawn), the INHIBITION was 51%. With `CCCN1CCN(C(=O)c2cnccc2C)[C@H]2CS(=O)(=O)C[C@H]21`, the INHIBITION is 19.4%. `Cc1nc(CN(C)C2CCN(CCc3cnn(C)c3)C2)no1` (stereo not drawn): the INHIBITION is on record as 11.2%. Next, `CC(NC(=O)N1CCCN(Cc2cccs2)CC1)c1cccnc1` (stereo not drawn): 6.92%; `COc1ccc(C(=O)N2CCCC(n3nc(C)nc3C)C2)c(OC)c1` (stereo not drawn): 52.3%. With `Cc1nc(N2CCCC(N3CCCC3)C2)c2cnn(C)c2n1` (stereo not drawn) the figure was 55.1%; with `Cc1cccc(CN2CCOCC3(CCN(C4CCOCC4)C3)C2)c1` (stereo not drawn), -35.9%; with `Cc1cccc2c1cnn2CCCNC(=O)c1ccnn1C`, 35%. For `c1ccc(C(Cn2cccn2)Nc2cnccn2)cc1` (stereo not drawn), the INHIBITION turned out to be 31.2%. With `CN(C)CCNC(=O)[C@H]1C[C@H]2CN(C(=O)NCc3ccccc3)C[C@@H]1O2` the figure was -0.27%; with `CN(Cc1ccccc1)CC(O)Cn1cnc2cc(F)ccc2c1=O` (stereo not drawn), -8.7%; with `CCc1nccn1CC(=O)N1CCN(C2CCc3ccccc3C2)CC1` (stereo not drawn), 57.9%. Take `CCn1nc2c(cc1=O)CN(c1nc3ccccc3s1)CC2`: the INHIBITION came out at 37.7%. In the case of `O=S(=O)(NC[C@]12COC[C@H]1CN(CCc1ccccc1)C2)C1CC1`, the INHIBITION amounted to 24.9%. On to `Cc1nc(C)c(C(=O)NCC(c2ccccc2Cl)N2CCOCC2)s1` (stereo not drawn), for which the INHIBITION came out at 62.3%. As to `NCC1Cn2nnc(-c3cccc(F)c3)c2CO1` (stereo not drawn), the INHIBITION was 6.8%. Next, `COc1ccc(CN2CCC3(CCCN(C)C3=O)C2)c(OC)c1C` (stereo not drawn): 5.75%; `CNC(=O)[C@@H]1C[C@@H](N)CN1Cc1ccc2cccc(OC)c2n1`: 55.5%.

With `COc1cc2nc3n(c(=O)c2cc1OC)CCN(C(=O)C(C)(C)C)CC3`, the INHIBITION is 32.3%. For `Cn1ccnc1CN1CCC(CNS(=O)(=O)c2cccnc2)C1` (stereo not drawn), the INHIBITION is reported as 58.3%.

`O=C(NCC1CC1)[C@@H]1CC[C@@H]2[C@@H](CCN2Cc2ccco2)O1`: the INHIBITION was found to be -35%.

As for `CCN1CCN(C(=O)c2[nH]c3ccccc3c2Cl)[C@H]2CS(=O)(=O)C[C@H]21`, the INHIBITION came to -9.87%.

For the compound `CNCc1ccc([C@@H]2CN(C(C)=O)C[C@H]2C(=O)N(C)C)cc1`, the INHIBITION was determined as 35.55%. As to `CN(Cc1cccc(OC(F)(F)F)c1)Cc1cnn(C)c1`, the INHIBITION is recorded as -6.51%. Next, `Cc1cc(CN2CCN(C(=O)NCc3c(C)noc3C)CC2)on1`: 44.3%; `Cc1cc(C)nc(NC(=O)NCCCSc2nncn2C)n1`: 9%.

As to `CC(Cc1ccco1)NC(=O)Nc1cnn(CC(N)=O)c1` (stereo not drawn), the INHIBITION was 0.0932%.

As to `Cn1nc(C2CCN(C(=O)CCN3CCOCC3)CC2)c2cccnc21`, the INHIBITION is 32.8%. Next, `CN(C)C(=O)COCC1CN(Cc2cccs2)Cc2ncn(C)c21` (stereo not drawn): -47.8%. Regarding `CCC(CO)N(Cc1cccs1)C(=O)Cc1ccc(O)cc1` (stereo not drawn), the INHIBITION came out at 71.1%.

Consider `CCCNC(=O)C1CCN(Cc2csc(CC)n2)CC1`, for which the INHIBITION is given as 15.3%. In the case of `CN(C)CC(=O)N1Cc2cc(N(C)C)ccc2C1c1cnco1` (stereo not drawn), the INHIBITION was found to be 33.4%. With `CNC(=O)N1CCCCC1CCNS(C)(=O)=O` (stereo not drawn), the INHIBITION is reported as -2.48%. Consider `O=C(C1CCC1)N1CCc2onc(Cn3cccn3)c2C1`, for which the INHIBITION is given as 24.5%.

As for `Cc1nc(CNC2CCc3nc(C(C)C)nn3C2)oc1C` (stereo not drawn), the INHIBITION is reported as 75.2%. As for `CC(C)c1nc(CC(=O)Nc2nc(CN3CCCCCC3)cs2)cs1`, the INHIBITION is listed as 59.7%. `CCC(=O)N1CCC(Cc2ccccc2-c2ccccc2)(C(N)=O)C1` (stereo not drawn): the INHIBITION is 36.4%. With `COC(=O)c1ccc(C(=O)NCC2(O)CCOCC2)cc1` the figure was 36.3%. As to `CCN(CC)CCn1cc(NC2CCN(C(C)(C)C)CC2)cn1`, the INHIBITION is reported as -13.1%.

As to `COc1cccc(CN(C)CC(=O)NC2(C)CCS(=O)(=O)C2)c1` (stereo not drawn), the INHIBITION is -27.9%. On to `Cc1ccc(-n2nnc(C(=O)NCC3(CO)CC3)c2C2CC2)cc1`, for which the INHIBITION came out at 33.3%. Next, `Cc1noc(C)c1CN1C(=O)[C@@H]2CC[C@H]1CN(Cc1cccc(O)c1)C2`: -77.6%; `O=C(c1cccs1)N1CCOCC2(C1)CN(c1ccccc1)C(=O)CO2` (stereo not drawn): -8.28%; `Cc1cc(CN2CCOC(CNc3cccnn3)C2)no1` (stereo not drawn): 7.12%. With `CCOCCNC(=O)C(CCSC)NC(=O)c1ccc2ccccc2n1` (stereo not drawn) the figure was 60.8%; with `Cc1ccc(C)c(C(=O)NC2CCC(N3C(=O)CCC3=O)CC2)c1` (stereo not drawn), -56.4%. `N[C@@H]1CCN(Cc2cc(-c3ccccc3OC(F)(F)F)no2)C[C@H]1O`: the INHIBITION is given as -48.3%. Turning to `CN(Cc1ccsc1)C(=O)Nc1ccc(N2CCCC2)nc1`, the INHIBITION is listed as 15.3%.

Regarding `c1cc(CN2CCOCC3(CCN(CC4CCOCC4)CC3)C2)ccn1`, the INHIBITION is reported as 39.2%.

On to `NC1CCCN(Cc2cccc(C(F)(F)F)c2)C1=O` (stereo not drawn), for which the INHIBITION is listed as 57.2%. With `CCc1nnc2n1CCN(C(=O)CCc1ccc3c(c1)OCO3)C2`, the INHIBITION worked out at 37.4%. Next, `Cc1ccc(OC2(C(=O)O)CCN(C(=O)CCc3ccco3)CC2)cn1`: 34.4%; `CN1CCCC(Cc2cc(N(C)C)ncn2)C1` (stereo not drawn): 38.7%. With `COc1c(CNC(C)c2sc(C)nc2C)c(C(C)C)nn1C` (stereo not drawn) the figure was 33.7%; with `c1ccc2c(NC3CCc4ncnn4C3)ncnc2c1` (stereo not drawn), 63.8%. With `CCOc1ncccc1NC(=O)NC1CCN(C(=O)C2CC2)CC1`, the INHIBITION was determined as 41.2%. Regarding `CCc1cn[nH]c1C1CCN(c2cc(C)c3cc(OC)ccc3n2)CC1`, the INHIBITION came to 26.6%.

In the case of `CCN1CCN(Cc2nc(CC(C)C)no2)CC1`, the INHIBITION amounted to 16.45%. In the case of `COCCO[C@H]1CCN(C(=O)c2ccc[nH]2)[C@H]1Cc1ccncc1`, the INHIBITION amounted to 42.6%. For the compound `CC1CN(C)CCN1C(=O)c1cnn(-c2ccc(Cl)cc2)c1` (stereo not drawn), the INHIBITION is given as 66.1%. On to `CCN(Cc1cccc2c1OCO2)C(=O)C(C)c1cccnc1` (stereo not drawn), for which the INHIBITION came to 40.9%. Take `O=C(c1sccc1Br)N(Cc1cccnc1)C1CC1`: the INHIBITION is on record as 25.2%. In the case of `CCCc1nnsc1C(=O)NCC(O)c1cccs1` (stereo not drawn), the INHIBITION is on record as 19.9%. On to `COc1ccc2c(c1)CC(NCCCn1nc(C)nc1C)CC2` (stereo not drawn), for which the INHIBITION is given as 15.8%. Next, `COc1ccc(CN2CCCC2)cc1Oc1ccc2c(c1)CC(CN)O2` (stereo not drawn): -27%. For the compound `CCN(C(=O)Cn1cc(Cl)cn1)c1ccccc1`, the INHIBITION was found to be 4.81%.

(Values after ChEMBL document CHEMBL4513216, “Probing the Open Global Health Chemical Diversity Library for Multistage-Active Starting Points for Next-Generation Antimalarials” (ACS Infect Dis, 2020).)
